# Bioassay records: PubChem BioAssay, National Center for Advancing Translational Sciences (NCATS)
# Only some compounds are listed: those with a hit (about 2.3% of all), similar ones and a draw of the others.
# Tau fibril FP = blocks human tau fibril formation measured by polarization | hit rate 0.39% among 280,000 | K18 P301L tau heparin fibrillization, Alexa594 FP, 6 h | AID 1468 | Potency, µM (top dose mostly 57.7 µM), for the others: at the top dose activity, negative = inhibition, actives largely listed as inhibitors; further: potency means the concentration at half of the fitted maximal effect; nearly all actives have a fitted effect of over 55% in size
# Target sequence (P10636 561-689 P618L limits assumed): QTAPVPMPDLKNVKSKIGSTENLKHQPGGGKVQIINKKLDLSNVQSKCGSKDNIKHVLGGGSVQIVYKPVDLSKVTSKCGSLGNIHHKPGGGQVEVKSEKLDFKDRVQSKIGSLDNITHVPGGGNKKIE
#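 Read-out: fluorescence polarization of Alexa 594-labeled tau (0.24 uM), 555 nm excitation, 632 nm emission. Mixtures held 15 uM unlabeled K18 P301L, compound and 20 uM heparin, pH 7 acetate buffer, incubated 6 hr at 37 C.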
# Tau fluor counter = counter-screen for tau fibril formation inhibitors. tau K18 P301L Alexa594 fluorescence, heparin fibrillization. hit rate 0.93% among 280,000. Potency, µM (top dose mostly 57.7 µM), for the others: at the highest dose activity change, negative = decrease; further: potency means the concentration at half of the fitted maximal effect; nearly all actives have a fitted effect of over 55% in size
#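 Human K18 P301L tau (15 uM unlabeled plus 0.24 uM Alexa 594-labeled, final) in 100 mM sodium acetate pH 7 was mixed with compound and 20 uM heparin and incubated 6 hr at 37 C.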
# Tau ThT inhib = tau fibrillization inhibition (ThT binding); recombinant tau K18 P301L, heparin-induced fibrillization, ThT fluorescence; P10636; Potency, µM (highest dose often 57.4 µM), inactives show top-dose activity, negative = inhibition, most hits filed as inhibitors; hit rate 2.1% among 270,000; AID 1460; further: potency means the concentration at half of the fitted maximal effect; nearly all actives have a fitted effect of over 55% in size
#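 Using a mix of unlabeled (15 uM) and Alexa 594-labeled (0.24 uM) tau K18 P301L, heparin-triggered fibrillization over 6 hr at 37 C was scored by ThT fluorescence.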
# FBPA coupling cs = inhibits coupling enzyme system, counter-screen for aldolase hits | coupling enzyme system counterscreen, AmpLite Red fluorescence | activity change, negative = inhibition, % at 58.2 µM, hits read low | hit rate 0.67% among 290,000; in the data active means activity change below about -30%
#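 Counterscreen lacking aldolase: glyceraldehyde-3-phosphate coupling-enzyme reagent preincubated 10 min at RT with compound (at 57.5 uM final), then substrate/coupling system with AmpLite Red added; fluorescence read at 525/598 nm after 20 min RT.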
# USP1 inh = blocks the human USP1/UAF1 deubiquitinase complex | O94782 | hit rate 0.23% among 390,000 | recombinant USP1/UAF1, Ub-Rhodamine cleavage fluorescence | AID 743255 | Potency, µM (series often up to 57.1 µM), for inactives: at the highest dose activity change, negative = inhibition, actives largely listed as inhibitors; further: potency means the concentration at half of the fitted maximal effect; nearly all actives have a fitted effect of over 60% in size
#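 1 nM enzyme complex + cpd, 15 min RT; start with Ub-Rho 150nM final; kinetic fluorescence ex 480/em 540, 6 reads q60 s. Buffer 50mM HEPES pH 7.8, 0.5mM EDTA, 0.1 mg/ml BSA, 1mM TCEP, 0.01% Tween-20.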
# An asterisk follows results filed as active; ? = inconclusive; / = not tested or not shown; ! = not confirmed by another sample; [ ] = another dose, or the depositor's remark. Unless noted, the call rests on the fitted dose curve; in most records, active means well fitted curve in the direction sought with a large enough effect; inconclusive means small, poorly fitted or top-dose-only effect, or another doubt; inactive means no such curve, though single readings can be large; an effect the other way counts as inactive or inconclusive. On the % scale 0 is the no-effect control and ±100 the full control effect.
SMILES,Tau fibril FP,Tau fluor counter,Tau ThT inhib,FBPA coupling cs,USP1 inh
COc1ccc(CNC(=O)Cn2ncc3c(=O)oc4ccccc4c32)c(OC)c1,-9%,-6%,?,/,-27%
O=c1[nH]c2c(s1)C=Nc1ccccc1N2,-10%,-16%,-15%,-2,28µM*
O=C1OC(Nc2cc(Br)cc3cccnc23)c2ccccc21 (configuration not stated),7%,-8%,-16%,-40*,-15%
O=C(COC(=O)CCc1c[nH]c2ccccc12)Nc1ccccc1,/,/,/,/,0%
O=C(NCC(c1ccc(Cl)cc1)N1CCCCC1)c1ccccc1 (configuration not stated),9%,-5%,3%,/,-13%
O=C(N/N=C/c1ccc(N2CCCC2)c([N+](=O)[O-])c1)c1cccnc1,5%,-24%,14µM*,4,-17%
COCCCn1c(O)c(/C=C2\N=C(C#N)C(=Nc3ccc(C)cc3)O2)sc1=S,?,?,11µM*,-1,-23%
CC(=O)Nc1ccc(/C=N/Nc2nc3ccccc3[nH]2)cc1,12%,1%,?,1,-14%
CCC(=O)Nc1ccc(-c2csc(C)n2)cc1,7%,-8%,-13%,1,-16%
Cn1cccc1/C=C1\SC(=S)N(NC(=O)c2ccccc2)C1=O,1%,?,11µM*,1,-21%
Cc1ccc2c(=O)cc(C(=O)Nc3c(C(=O)Nc4cccc(Cl)c4)oc4ccccc34)oc2c1,-6%,-5%,5%,/,-12%
O=C1Nc2ccccc2C(=O)N2CCC[C@@H]12,-8%,-5%,0%,0,/
CCOC(=O)c1nn(-c2ccc(F)cc2)c(=O)c(C#N)c1C,/,/,/,1,-4%
Nc1cccc2c1C(=O)N(C(=O)/C=C/c1ccc(F)cc1)C2=O,?,-15%,25µM*,-2,-26%
OC[C@@H](O)[C@H](O)C(/C=N/Nc1ccccc1)=N\Nc1ccccc1,-13%,?,28µM*,-6,-5%
CN(C)CCCNc1cc(C(C)(C)C)nc2c(-c3ccc(Cl)cc3)cnn12,10%,16µM*[quencher],?,-3,-19%
CC(=O)Oc1ccc(N2C(=O)C3C(C2=O)C(C(=O)c2ccc(Cl)cc2)N2CCCC32)cc1 (configuration not stated),?,-16%,35µM*,0,22µM*
COC(=O)N/N=C/c1cn(CC(C)COc2ccccc2)c2ccccc12 (configuration not stated),?,14µM*[quencher],?,-4,-7%
N#C/C(=C\c1ccc(-c2cccc(Cl)c2)o1)C(=O)Nc1cccc2cccnc12,8%,-17%,2.5µM*,1,-9%
COc1ccc(Nc2cc(C)c3cc(NC(=O)Cc4c(F)cccc4Cl)ccc3n2)cc1,?,7.9µM*[quencher],?,/,-29%
Cc1oc2cc([N+](=O)[O-])c(O)c([N+](=O)[O-])c2c1C(=O)c1ccc(Cl)cc1,1%,-24%,18µM*,1,?
CCOc1ccc(NCC(=O)Nc2ccc(Cl)cc2C)cc1,-4%,-21%,?,-4,-22%
COc1ccc(C(=O)Nc2nnc(S(=O)(=O)N3CCC(C)CC3)s2)cc1OC,1%,?,13µM*,3,-12%
O=C(COC(=O)CCc1c[nH]c2ccccc12)NC(c1ccccc1)c1ccccc1,?,14µM*[quencher],-9%,-2,-11%
CCOc1ccc(NC(=O)C(c2ccccn2)N(C(=O)CCl)c2ccc(OC)cc2)cc1 (configuration not stated),11%,8%,14%,-43*,-22%
SMILES,Tau fibril FP,Tau fluor counter,Tau ThT inhib,FBPA coupling cs,USP1 inh
CC(=O)c1cccc(NS(=O)(=O)c2cccc(S(=O)(=O)c3ccc(Br)cc3)c2)c1,-13%,?,-15%,/,-14%
COc1ccc2cc3[n+](cc2c1OC)CCc1cc2c(cc1-3)OCO2,-10%,-9%,18µM*,-36*!,-1%
Cc1ccc(NC(=O)c2ccc(CSc3ccccn3)cc2)cc1,-6%,-16%,-1%,0,6%
C[C@@H]1CN2[C@H](c3ccc(Br)cc3)[C@H](C)CC[C@H]2C(=O)O1,1%[11.6 µM],-1%[11.6 µM],-1%[11.5 µM],2,/
O=C(CSc1nc2ccccc2n1CCc1ccccc1)N1CCOCC1,6%,-4%,-8%,-1,-12%
CN(C)c1ccc2c(-c3ccccc3)c3ccc(=[N+](C)C)cc-3oc2c1,/,/,/,20,/
COc1cc2c(cc1OC)CN(Cc1nc3ccsc3c(=O)[nH]1)CC2,-3%,-11%,?,-43*,-4%
COc1ccc(-c2cn[nH]c2-c2ccc(OCC(=O)NN)cc2O)cc1OC,/,/,/,-4,-14%
Cc1c(C(=O)NCc2ccccc2Br)oc2c1-c1[nH]ncc1CC2,-3%,3%,-6%,/,-6%
COc1ccc(OC)c(C(=O)COC(=O)c2ccc([N+](=O)[O-])o2)c1,/,/,/,/,-21%
COc1ccccc1/C=C/c1onc(C)c1S(=O)(=O)N1CCC(C(=O)N2CCC(C)CC2)CC1,-4%,-5%,-12%,/,-13%
CCN1C(=O)/C(=C2\SC(=S)N(NC(=O)c3ccccc3O)C2=O)c2ccccc21,?,20µM*[quencher],20µM*,-4,-11%
N#Cc1c(/N=C/c2cc3ccccc3s2)sc2c1CCC2,-1%,-7%,1.3µM*,1,-3%
C/C(=C/c1oc2ccc(O)cc2c1[N+](=O)[O-])N(C)C,-12%,?,4µM*,0,-19%
CC(C)(C)c1ccc(C(=O)NCC(c2ccco2)S(=O)(=O)c2ccccc2)cc1 (configuration not stated),-1%,-23%,-14%,/,-15%
Nc1n[nH]c(N)c1N=Nc1ccccc1F,/,/,/,1,-20%
N#CC1=C(S)N(c2ccccc2)C(c2ccc(-c3cc(Cl)ccc3Cl)o2)NC1=O (configuration not stated),?,-16%,?,9,-6%
CC(=O)Nc1ccc(S(=O)(=O)Nc2nc3ccccc3nc2Nc2ccc(S(N)(=O)=O)cc2)cc1,-4%,-26%,?,12,-6%
Cc1ccc(S(=O)(=O)N2CCCCC2C(=O)N2CCN(C)CC2)cc1 (configuration not stated),?,-21%,16µM*,5,-18%
O=Cc1ccc(-c2nc3ccccc3s2)o1,-9%,-2%,?,-1,-8%
O=C(CCS(=O)(=O)c1cc(Br)cc2c1N(C(=O)C1CC1)CC2)N1CCN(c2cccc(C(F)(F)F)c2)CC1,12%,-24%,?,/,-16%
COc1cccc(CSc2nc(-c3ccccc3F)nc3c2Cc2c(CO)cnc(C)c2O3)c1,-2%,-2%,1%,/,-5%
COc1cc(CNc2ccc(N3CCCC3)cc2)ccc1OCc1ccccc1F,1%,6%,4%,0,?
